Screening data from PubChem.
This is a sample that favours compounds with a hit; in the whole collection about 12% have one here.
USP30 block – blocks human USP30 ubiquitin-rhodamine cleavage | Q70CQ3 | 47,000 tested, 5.3% active | inhibition, % at 25 µM | AID 1645860 | purified USP30, Ub-rhodamine cleavage fluorescence
USP10 inh – blocks human USP10 ubiquitin-rhodamine cleavage; Q14694; purified USP10, Ub-rhodamine fluorescence, 60 min; inhibition, % at 20 µM; 47,000 tested, 1.1% active
USP8 inh – inhibitors of human USP8 deubiquitinase | 47,000 tested, 4.2% active | inhibition, % at 20 µM | purified USP8, Ub-rhodamine cleavage fluorescence, 30 min
USP7 inh – blocks human USP7 ubiquitin-rhodamine cleavage. purified USP7, Ub-rhodamine cleavage fluorescence. inhibition, % at 20 µM. 47,000 tested, 0.3% active
USP17 inh – inhibitors of human USP17 deubiquitinase. A8MUK1. purified USP17, Ub-rhodamine cleavage fluorescence, 3 h. inhibition, % at 50 µM. 47,000 tested, 6.5% active. AID 1645855
Target sequence (A8MUK1 whole entry, looked up): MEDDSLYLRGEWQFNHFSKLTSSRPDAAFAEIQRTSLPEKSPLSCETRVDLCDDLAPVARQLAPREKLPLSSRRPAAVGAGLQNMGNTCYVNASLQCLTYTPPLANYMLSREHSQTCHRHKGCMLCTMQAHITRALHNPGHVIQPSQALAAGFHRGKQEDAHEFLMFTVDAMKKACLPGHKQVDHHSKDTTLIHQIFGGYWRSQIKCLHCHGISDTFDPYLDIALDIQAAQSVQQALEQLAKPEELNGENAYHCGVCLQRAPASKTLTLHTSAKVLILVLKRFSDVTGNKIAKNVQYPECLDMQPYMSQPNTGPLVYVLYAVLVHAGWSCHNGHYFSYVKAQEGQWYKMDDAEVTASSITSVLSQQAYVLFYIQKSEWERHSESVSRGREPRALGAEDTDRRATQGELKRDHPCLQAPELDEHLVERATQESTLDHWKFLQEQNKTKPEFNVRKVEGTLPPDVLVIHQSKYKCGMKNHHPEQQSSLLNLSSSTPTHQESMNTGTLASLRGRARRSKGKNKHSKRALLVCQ
UCHL1 inh – blocks human UCHL1 ubiquitin-rhodamine cleavage; P09936; purified UCHL1, Ub-rhodamine cleavage fluorescence; inhibition, % at 20 µM; 47,000 tested, 0.2% active
Starred values were filed as active, the others as inactive; · = no result shown. Rule as the data show it: active = inhibition above about 30%; inactive = the rest.

SMILES | USP30 block | USP10 inh | USP8 inh | USP7 inh | USP17 inh | UCHL1 inh
O=C(O)c1cc(-c2cccc3ccccc23)n(-c2ccccc2)n1 | 24.5 | 0.0 | 12.9 | 4.5 | 28.1 | 2.7
COc1ccc(CN2CCc3oc(C)c(C(=O)NCc4cccnc4)c3C2)cc1 | -145.8 | -6.7 | -37.0 | -27.4 | -35.1 | -23.5
Cc1ccccc1-n1ncc2c(=O)n(CC(=O)Nc3ccc4c(c3)OCCO4)cnc21 | 10.3 | 26.0 | 2.5 | 7.5 | 30.4* | 3.3
Cc1ccc(Cl)cc1NC(=O)c1ccn(COc2ccccc2F)n1 | -0.2 | 8.7 | -10.4 | 2.1 | 0.3 | 4.7
O=C(c1ccc(Cl)cc1)C1CN(c2ccccc2)CC1c1ccccc1F (centres undefined) | 0.1 | 6.1 | 2.4 | 8.0 | 6.0 | 2.6
CCC(C(=O)Nc1cccc2nsnc12)c1ccccc1 (centres undefined) | -7.2 | 1.2 | 37.4* | 0.1 | 10.1 | 3.3
O=C(CCCn1c(=O)c2ccccc2n(CC(=O)NCc2ccccc2Cl)c1=O)NCc1ccc2c(c1)OCO2 | 66.3* | 56.7* | 72.5* | 27.4 | 27.1 | 6.1
O=C(CNC(=O)c1ccc(F)c(F)c1)Nc1nc2ccccc2[nH]1 | 10.7 | 3.0 | 7.5 | 6.7 | 22.4 | 0.4
CCc1ccc(C2c3c(oc4ccccc4c3=O)C(=O)N2c2nncs2)cc1 (centres undefined) | 2.1 | 6.5 | -0.1 | 5.5 | 51.1* | 0.5
CCOc1ccc2nc(NC(=O)C3CCN(S(=O)(=O)c4ccc5c(c4)CC(C)N5C(C)=O)CC3)sc2c1 (centres undefined) | 50.1* | 0.0 | -4.7 | 1.8 | 13.4 | 1.2
O=C(Nc1ccc(F)cc1)c1ccc(-c2ccc(N3CCCC3)nn2)cc1 | 1.2 | -0.1 | 49.1* | 4.2 | 12.7 | 2.8
O=c1[nH]c(=O)n(-c2ccccc2F)c2c1CN(C1CCCCC1)CN2 | 0.5 | 4.3 | -2.2 | 0.4 | -3.4 | -2.9
COCCCNC(=O)c1ccc(Cn2c(=O)c3ccccc3n(CC(=O)Nc3ccc(OC)cc3OC)c2=O)cc1 | · | 3.8 | 11.3 | 8.1 | 74.6* | 7.5
Cc1ccc(NC(=O)Nc2c(-n3cnnc3)nn(C)c2C)cc1 | 19.8 | 0.0 | 21.4 | 8.0 | 19.3 | 3.5
O=C(OCc1nc2ccccc2c2ccccc12)c1ccc(CO)cc1 | -27.8 | -2.4 | -0.1 | -26.6 | -10.8 | -14.3
N#Cc1ccc(CC(C(=O)Nc2ccc3c(c2)OCO3)C(=O)c2ccccc2)cc1 (centres undefined) | 34.8* | 9.5 | 13.3 | -8.3 | 13.4 | 8.6
FC(F)Sc1nccc(-c2ccc(-c3ccccc3)cc2)n1 | -1.2 | 4.0 | 1.4 | -8.8 | 0.5 | 3.4
Cc1cccc(-n2nnc(C(=O)Nc3cccc(Cl)c3)c2C)c1 | 14.2 | 0.5 | 14.3 | -43.6 | 14.3 | 0.4
O=c1ccc(S(=O)(=O)N2CCOCC2)cn1Cc1ccccc1F | -1.2 | -0.4 | 3.6 | -3.3 | -0.1 | -0.4
Cn1cc2c(n1)c(=O)n(Cc1ccc(F)cc1)c(=O)n2CC(=O)Nc1ccccc1F | 5.4 | 0.6 | 3.1 | -0.2 | 42.4* | 0.4
Cc1ccc(-c2ncc(NC(=O)C3CCC3)cn2)cc1 | 3.9 | 6.3 | 33.3* | -12.0 | 1.2 | 0.0
Cc1ccc(C(O)Cn2cc(C(=O)Nc3cccc(C)c3)nn2)cc1 (centres undefined) | · | 4.5 | 7.0 | 6.9 | 79.6* | 1.8
COc1cccc(NS(=O)(=O)c2ccc3[nH]cc(C(=O)NCc4cccnc4)c(=O)c3c2)c1 | -46.5 | 3.8 | -94.2 | -0.9 | -40.6 | 3.5
COc1ccc(CCNC(=O)COC(=O)c2ccc(N3CCCC3=O)cc2)cc1 | 81.3* | 4.9 | 30.3* | 5.7 | 83.7* | -0.4
COc1ccccc1CNC(=O)CCn1c(=O)c2ccccc2n(Cc2cccc([N+](=O)[O-])c2)c1=O | 27.7 | 5.3 | -3.9 | 5.7 | 6.3 | 2.7
SMILES | USP30 block | USP10 inh | USP8 inh | USP7 inh | USP17 inh | UCHL1 inh
Cc1cccc(-n2ccc(=O)c(-c3nc(-c4ccc(Cl)c(F)c4)no3)n2)c1 | 39.1* | -0.1 | 10.7 | 3.4 | 22.9 | 1.0
Cc1ccc(S(=O)(=O)Cc2ccc(C(=O)N3CCN(c4cccc(C)c4)C(C)C3)o2)cc1 (centres undefined) | -110.8 | -0.7 | -1.9 | -12.5 | -19.8 | -2.5
COCCn1cc(OC(=O)c2ccc(C)cc2)c2c1nc(-c1ccc(C)cc1)n1c3ccccc3nc21 | -37.9 | -1.5 | 2.5 | 3.1 | -13.2 | -3.0
COCCCNC(=O)Cn1c(=O)n(Cc2ccc(C(=O)NCc3ccccc3OC)cc2)c(=O)c2ccccc21 | 52.9* | 1.8 | 14.0 | 5.3 | 12.6 | 1.0
O=C(Nc1ccccc1)c1nc(-c2cn(Cc3ccc(F)cc3)nn2)no1 | 55.2* | 12.3 | 25.7 | 4.5 | 22.9 | 3.2
COc1ccc(/C=N/OCc2nc3c4c(ncn3n2)Oc2c(c(C)nn2-c2ccccc2)C4c2ccco2)cc1 (centres undefined) | 41.6* | -0.1 | 11.3 | 4.6 | 22.3 | 0.2
CCCCC/C=C/C=C/C(=O)CCCCCCCC(=O)NC(CCC(N)=O)C(=O)NC1C(=O)NCCC(=O)NC(Cc2c[nH]c3ccccc23)C(=O)NC(CO)C(=O)NCC(=O)OC1C (centres undefined) | 8.8 | -4.5 | -21.6 | 0.8 | 7.7 | -3.8
CN1[C@@H](CCC(=O)N2CCCC2)CNC(=O)[C@@H]2[C@H]1CCN2Cc1ccccc1 | 2.3 | 2.0 | 21.7 | -1.1 | -23.3 | 3.8
O=C(CCCC(=O)c1ccccc1)Nc1ccc(F)cc1 | -0.4 | 3.3 | -3.6 | -29.3 | 55.7* | 0.0
COc1ccccc1NC(=O)N(Cc1cccnc1)Cc1cc2ccc(C)cc2[nH]c1=O | -5.4 | 0.8 | 1.5 | -3.5 | -2.4 | -0.6
CC1Cn2c(cnc2C(F)(F)F)C(=O)N1CC(=O)Nc1ccccc1 (centres undefined) | -5.1 | 1.4 | 3.6 | 1.6 | -24.8 | -0.4
CC(Sc1nnc(-c2ccccc2Br)o1)C(=O)Nc1cccc(Cl)c1 (centres undefined) | 43.3* | 5.5 | 17.7 | -3.6 | 22.5 | 5.3
Cc1ccccc1Nc1nc(-c2cnc(N3CCOCC3)nc2C)cc(=O)[nH]1 | 17.0 | 2.2 | 4.6 | 1.0 | 7.7 | 1.2
COc1cccc(Cc2nc(-c3cn(-c4cccc(F)c4)nn3)no2)c1 | 35.9* | 4.4 | 19.2 | 5.9 | 17.4 | 6.9
N#C/C(=C\c1cccc(Oc2ncccn2)c1)c1ccc2c(c1)OCO2 | · | 0.8 | 2.7 | -3.8 | 30.4* | 3.3
Cc1cc2cccc(C)c2nc1SCC(=O)NCc1ccccc1 | 46.6* | 1.9 | 21.1 | 5.6 | 29.1 | 3.5
COCCCn1c(C(=O)Nc2cccc(OC)c2)cc2c(=O)n3cccc(C)c3nc21 | -79.5 | -4.0 | -10.7 | 3.3 | 12.4 | -2.7
CC1OC(O)CC(O)C1O (centres undefined) | 1.3 | 1.6 | 5.9 | -1.2 | 0.4 | -2.2
COc1ccccc1CNC(=O)CCC1CCCC1 | 1.5 | 3.8 | 3.2 | -26.8 | -11.9 | 1.4
COc1ccc(/C=C/C(=O)Nc2ccc(C)cn2)cc1 | · | 14.5 | 9.5 | 7.7 | 69.8* | 4.8
O=C(CNC(=O)c1cc(F)cc(F)c1)Nc1nc2ccccc2[nH]1 | 16.7 | 11.3 | 35.7* | 7.2 | 7.8 | 2.8
COc1ccc(CCNC(=O)Cc2cc(-c3ccc(F)cc3F)on2)cc1OC | -8.4 | -6.0 | 22.4 | -4.2 | -0.2 | -6.0
